# Experimental data from PubChem BioAssay AID1458 (National Center for Advancing Translational Sciences (NCATS), 2008).
# About 5,900 (2.8%) of roughly 210,000 compounds were called active. Inconclusive results (about 5%) are left out. Calls follow the shape of the dose curve; as a rule, active = well fitted activation curve with a large enough effect; inconclusive = small, poorly fitted or top-dose-only effect; inactive = no such curve, though single readings can be large or run the other way. Many of the other results were omitted from the sample, so actives are more common in it than they were.
# Experiment: qHTS Assay for Enhancers of SMN2 Splice Variant Expression; also: nearly all actives have a fitted effect of over 55% in size; as to activity change, positive = activation: % of control where 0% means no effect
# Details: HEK293 SMN2-luciferase splicing reporter, luminescence, 30-36 h; series mostly up to 46.1 µM; activity change, positive = activation: at the top concentration
# Excerpt: NIH Chemical Genomics Center [NCGC] NIH Molecular Libraries Probe Production centers Network [MLPCN] MLPCN Grant: R03 MH084179-01 Assay Submitter (PI): Elliot Androphy NCGC Assay Overview: Spinal muscular atrophy (SMA) is caused by insufficient levels of the survival motor neuron protein SMN. The SMN locus on chromosome 5q13 contains two inverted copies of SMN called SMN1 and SMN2 which are 99% identical at the amino acid level. SMN1 is a fully functional protein and SMN2 skips exon 7 90% of the time. Skipping of exon 7 produces non-functional protein product. 10% of the SMN2 protein includes exon 7 and is fully functional. In the SMA disease state, mutations in the SMN1 locus are the cause of the disease state. Because only 10% of SMN2 is of the fully functional form, it is not sufficient to overcome the deficiency produced by the loss of the SMN1 product. A therapy that either increase the amount of SMN2 product made or to increase the inclusion of exon 7 has been proposed for the treatment of SMA. We have designed an assay to identify small molecules that can increase the amount of functional SMN2 product by appending a luciferase reporter gene after the native SMN2 gene, such that inclusion of exon 7 in the expressed product places the luciferase sequence in frame, thus generating functional luciferase enzyme.
# NCGC Assay Protocol Summary: This screen utilizes a luciferase reporter gene assay, combining the promoter and splicing based cassettes in tandem with the major portion of the native SMN2 cDNA, and then transfected into HEK293 cells. Compounds that increase luciferase signal presumably enhance expression of the functional SMN2 splice variant. Passaging media contained DMEM w/ glutamax (+phenol red) 10% FCS, 1x pen/strep, 200 ug/ml hygro, 1x sodium pyruvate. Assay media contained DMEM w/ glutamax (-phenol red) 10% FCS, 1x pen strep, 1x pyruvate Sequence, Parameter, Value, Description (1) Cells, […], 2000 cells/well, 1536 TC treated White solid bottom plate (2) Time, 10-12 hours, 37C 5% CO2 (3) Compound, 23 nl, MLSMR Library (4) Control Compound, 23 nL, Sodium butyrate st 4.5mM (final) conc (5) Time, 30-36 hours, 37C 5% CO2 (6) Reagent, 3 ul, One Glo (TM) from Promega (7) Time, 5-15 minutes, Room temp (8) Detector, Viewlux: luminescent read, 60 second integration, high speed 2x binning Keywords: Spinal muscular atrophy, SMA, SMN2, high throughput screening, MLSMR, MLPCN, NIH Roadmap, qHTS and NCGC
# Potency is read from the fitted curve at half-maximal effect.
SMILES,Potency,"activity change, positive = activation"
C[N+](C)(C)CCOP(=O)([O-])OC[C@H](O)CO,,-39.5% (inactive)
COc1cccc(C(=O)Nc2ccc(-c3cc(C(F)(F)F)nn3-c3ccccc3)cc2)c1,,-70.6% (inactive)
CC[C@]1([C@H]2O[C@@H]([C@@H]3O[C@](O)(CO)[C@@H](C)C[C@H]3C)C[C@H]2C)CC[C@@H]([C@]2(C)CC[C@@]3(C[C@@H](O)[C@@H](C)[C@@H]([C@H](C)[C@H](OC)[C@H](C)C(=O)O)O3)O2)O1,,-29.3% [at 20.6 µM] (inactive)
N#CC(C#N)=Cc1cc(O)c(O)c([N+](=O)[O-])c1,,8.15% (inactive)
CC(C)(C)c1ccc(OC(=O)N2CCCCC2)cc1,12.6 µM (active),
NCC[Se][Se]CCN,,-13.3% [at 9.22 µM] (inactive)
CC(C)Oc1ccc(NC(=O)c2cc3ccccc3o2)cc1,2.51 µM (active),
CC(=O)c1c(O)c(C)c(O)c(Cc2c(O)c3c(c(C(=O)/C=C/c4ccccc4)c2O)OC(C)(C)C=C3)c1O,inactive,
Cc1ncoc1C(=O)NCCC(c1ccccc1)c1ccccc1,,-50.5% (inactive)
O=C(Nc1cccc(OC(=O)N2CCCCC2)c1)N1CCOCC1,,-21.1% (inactive)
CC(C)=CCC[C@]1(C)[C@@H](CC=C(C)C)C[C@@]2(CC=C(C)C)C(=O)[C@]1(C(=O)C(C)C)C(=O)C(CC=C(C)C)=C2O,,-64.9% (inactive)
O=C(OCC(=O)c1cccs1)C1=COCCO1,14.1 µM (active),
O=C(OCC1O[C@@H](OC(=O)c2cc(O)c(O)c(O)c2)[C@@H](OC(=O)c2cc(O)c(O)c(O)c2)[C@@H](OC(=O)c2cc(O)c(O)c(O)c2)[C@@H]1OC(=O)c1cc(O)c(O)c(O)c1)c1cc(O)c(O)c(O)c1 (stereo not given in full),,-42.8% (inactive)
c1ccc(Cc2nn3c(Cn4cnc5ccccc54)nnc3s2)cc1,,-70.4% (inactive)
CCCCCCCCCc1ccc(OCCOCCOCCOCCOCCOCCOCCOCCOCCO)cc1,,-96.9% (inactive)
CC(C)(C)C(O)(CCc1ccc(Cl)cc1)Cn1cncn1 (stereo not given),,9.38% (inactive)
CO[C@@H]1C[C@@H](C[C@H]2CC[C@H](C)[C@@H]([C@@H](C)C(=O)O)O2)O[C@]2(O[C@](C)([C@H]3CC[C@@](C)(C4OC([C@H]5O[C@@](O)(CO)[C@H](C)C[C@@H]5C)C[C@@H]4C)O3)C[C@H]2C)[C@@H]1C (stereo not given in full),,-100% (inactive)
Cn1c(=O)oc2cc(S(=O)(=O)N3CCC(C(=O)Nc4ccc(OC(F)(F)F)cc4)CC3)ccc21,,-41.6% (inactive)
O=C(Nc1cccc(F)c1)N1CC[C@@]2(CCCN(C(=O)Oc3ccccc3)C2)C1,,-46.3% (inactive)
CC(=O)Oc1ccccc1C(=O)Nc1ncc([N+](=O)[O-])s1,12.6 µM (active),
